From PubChem BioAssay
In the library only some 32% were active in any assay of this set; here they are far more common.
PostGolgi ctrl – growth of the yeast control strain, post-Golgi counter-screen; 98,000 tested, 5% active; efflux-deficient yeast background strain, growth absorbance A615, 16 h; inhibition, % at 10 µM
PostGolgi yeast – growth inhibition of a yeast mutant, post-Golgi transport screen; inhibition, % at 10 µM; post-Golgi transport phenotypic cell assay; 98,000 tested, 0.9% active;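 further: yeast cells grown in 1536-well plates; yeast grown about 18 h at 30C before absorbance read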
CYP2C9 inhib – human CYP2C9 inhibition. 96,000 tested, 20% active. P11712. inhibition, % at 5 µM. CYP2C9 Supersomes, luciferin-H conversion, luminescence;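 active means blocking of liver enzyme CYP2C9 beyond about 50% at 5 µM, limit read from the data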
Target sequence (P11712 whole entry, looked up): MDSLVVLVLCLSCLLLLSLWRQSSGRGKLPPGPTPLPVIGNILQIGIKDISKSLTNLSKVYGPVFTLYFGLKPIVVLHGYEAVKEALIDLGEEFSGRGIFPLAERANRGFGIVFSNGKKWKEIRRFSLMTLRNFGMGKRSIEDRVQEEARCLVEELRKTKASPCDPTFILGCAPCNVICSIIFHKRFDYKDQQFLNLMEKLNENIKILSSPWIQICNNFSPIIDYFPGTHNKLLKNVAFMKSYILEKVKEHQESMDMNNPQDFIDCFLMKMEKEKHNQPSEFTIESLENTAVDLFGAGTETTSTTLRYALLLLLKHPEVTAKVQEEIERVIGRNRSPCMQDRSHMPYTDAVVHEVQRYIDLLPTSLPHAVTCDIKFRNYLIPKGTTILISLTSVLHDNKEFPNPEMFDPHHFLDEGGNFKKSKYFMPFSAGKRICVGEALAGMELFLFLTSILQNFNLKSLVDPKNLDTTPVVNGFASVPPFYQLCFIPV
CYP2C19 inhib – inhibitors of human CYP2C19; P33261; CYP2C19 Supersomes, luciferin-H EGE luminescence, 30 min; inhibition, % at 5 µM; 96,000 tested, 21% active;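 active means CYP2C19 inhibition above a set limit at 5 µM in the primary screen, cut at about 50% in these data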;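 further: plate controls were negative control wells for no effect and 2.5 mM tranylcypromine positive control for full effect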
CYP2C9 act – CYP2C9 (human) activation; P11712; recombinant CYP2C9, luciferin-H conversion, luminescence; active compounds read high; factor 1 = untreated enzyme, 0 = blocked; activation factor at 5 µM; 96,000 tested, 1.4% active;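 active means activation factor of 2 or more for CYP2C9 at a 5 µM dose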;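 further: 0 = sulfaphenazole-blocked wells and 1 = vehicle-only wells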
CYP2C19 act – increases human CYP2C19 enzyme activity; P33261; recombinant CYP2C19, luciferin-H EGE luminescence; active compounds read high; 0 = fully inhibited enzyme, 1 = untreated enzyme; activation factor at 5 µM; 96,000 tested, under 10 active; AID 1025;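 active means activation factor of at least 2 at 5 µM in the primary screen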;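 further: 0 = wells with 2.5 mM tranylcypromine and 1 = vehicle-only wells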
* = called active by the depositor. Unless noted, no stated cut-off is given here; in the data, active means inhibition above about 30%; inactive means the rest.

O=[N+]([O-])CC(=Nc1ccc(Cl)cc1)N/N=C\c1oc(O)c2ccccc12 was read as PostGolgi ctrl 9.2, PostGolgi yeast 3.7, CYP2C9 inhib 27.7, CYP2C19 inhib -1.6, CYP2C9 act 0.7 and CYP2C19 act 1.
Screening Cn1nc(C(F)(F)F)c(C(=O)Nc2ccc(F)cc2F)c1Sc1ccc(C(F)(F)F)cc1 returned PostGolgi ctrl -4.7, PostGolgi yeast -9.7, CYP2C9 inhib 34.0, CYP2C19 inhib 69.0*, CYP2C9 act 0.7 and CYP2C19 act 0.3.
`Cc1ccc(C2C(C=Nc3c(C)n(C)n(-c4ccccc4)c3=O)=C(c3ccccc3)Oc3ccccc32)cc1` (configuration not stated) gave PostGolgi ctrl 7.0, PostGolgi yeast -10.2, CYP2C9 inhib 14.0, CYP2C19 inhib 18.1, CYP2C9 act 0.9 and CYP2C19 act 0.8.
For O=C(OCN1C(=O)c2ccccc2C1=O)c1cccs1 the results were PostGolgi ctrl -0.7, PostGolgi yeast -0.9, CYP2C9 inhib -21.7, CYP2C19 inhib 14.0, CYP2C9 act 1.2 and CYP2C19 act 0.9.
Screening CN(CC(=O)N1CCCCC1)S(=O)(=O)c1cccc2cccnc12 returned PostGolgi ctrl -1.6, PostGolgi yeast 3.0, CYP2C9 inhib -105.1, CYP2C19 inhib 3.4, CYP2C9 act 2.1* and CYP2C19 act 1.
For CCOC(=O)c1sc2ccccc2c1OC(=O)c1ccccc1 the results were PostGolgi ctrl 27.4, PostGolgi yeast 2.5, CYP2C9 inhib 90.3*, CYP2C19 inhib 84.9*, CYP2C9 act 0.1 and CYP2C19 act 0.2.
`CC(CN1CCCC1)OC(=O)COc1ccccc1` (configuration not stated) gave PostGolgi ctrl 6.8, PostGolgi yeast -0.8, CYP2C9 inhib 3.3, CYP2C19 inhib -15.7, CYP2C9 act 1 and CYP2C19 act 1.2.
`COc1cc(CCC(=O)OCC(=O)Nc2nc(C)c(Cl)cc2Cl)cc(OC)c1OC` gave PostGolgi ctrl 22.5, PostGolgi yeast -7.6, CYP2C9 inhib -12.7, CYP2C19 inhib 20.2, CYP2C9 act 1.1 and CYP2C19 act 0.8.
COc1ccc(/C=C/C(=O)NCC(=O)N/N=C/c2cc(Br)ccc2OCc2ccccc2)cc1 was read as PostGolgi ctrl -2.2, PostGolgi yeast -0.8, CYP2C9 inhib 77.2*, CYP2C19 inhib -14.7, CYP2C9 act 0.2 and CYP2C19 act 1.1.
CCOc1cc(S(=O)(=O)NCCc2cccc(C)c2)c(OCC)cc1-n1cnnn1 was read as PostGolgi ctrl 9.8, PostGolgi yeast 3.6, CYP2C9 inhib 80.4*, CYP2C19 inhib 35.5, CYP2C9 act 0.2 and CYP2C19 act 0.6.
COC(=O)C(CCSC)NC(=O)CNS(=O)(=O)c1ccc(Br)cc1 (configuration not stated) was read as PostGolgi ctrl 11.1, PostGolgi yeast -8.8, CYP2C9 inhib 48.8, CYP2C19 inhib 14.7, CYP2C9 act 0.5 and CYP2C19 act 0.9.
Screening CCOC(=O)CCNC(=O)c1ccccc1Br returned PostGolgi ctrl 1.3, PostGolgi yeast 2.6, CYP2C9 inhib 3.3, CYP2C19 inhib 20.2, CYP2C9 act 1 and CYP2C19 act 0.8.
Nc1nc(CN2CCN(c3cccc(Cl)c3)CC2)nc(N2CCCc3ccccc32)n1 was read as PostGolgi ctrl 41.7*, PostGolgi yeast 4.1, CYP2C9 inhib 21.9, CYP2C19 inhib 41.0, CYP2C9 act 0.8 and CYP2C19 act 0.6.
CC(=O)N1CCC(N(CCCOC(C)C)C(=O)Nc2ccc(C)c(C)c2)CC1 was read as PostGolgi ctrl 20.0, PostGolgi yeast 4.8, CYP2C9 inhib -0.3, CYP2C19 inhib -11.5, CYP2C9 act 1 and CYP2C19 act 1.1.
COc1ccc(C(=O)Nc2nnc(-c3ccco3)s2)cc1 was read as PostGolgi ctrl 19.3, PostGolgi yeast 9.9, CYP2C9 inhib 16.9, CYP2C19 inhib 54.3*, CYP2C9 act 0.8 and CYP2C19 act 0.5.
Cc1[nH]n(-c2ccccc2)c(=O)c1Sc1ccc(Cl)cc1 was read as PostGolgi ctrl 35.0*, PostGolgi yeast -2.9, CYP2C9 inhib 85.8*, CYP2C19 inhib 51.5*, CYP2C9 act 0.1 and CYP2C19 act 0.5.
For c1c2c(cc3sc(N4CCCCC4)nc13)OCO2 the results were PostGolgi ctrl -3.3, PostGolgi yeast 13.4, CYP2C9 inhib 17.8, CYP2C19 inhib 84.0*, CYP2C9 act 0.8 and CYP2C19 act 0.2.
Screening Cc1cc(-c2ccccc2)nc(Oc2cccc(C(F)(F)F)c2)c1S(C)(=O)=O returned PostGolgi ctrl 27.1, PostGolgi yeast -4.2, CYP2C9 inhib 12.5, CYP2C19 inhib -4.3, CYP2C9 act 0.9 and CYP2C19 act 1.
C=CCN1C(=O)/C(=C\c2cccs2)C(C(=O)OC)=C1C was read as PostGolgi ctrl -1.1, PostGolgi yeast -1.4, CYP2C9 inhib 38.6, CYP2C19 inhib 41.3, CYP2C9 act 0.6 and CYP2C19 act 0.6.
O=C(CCCn1c(=S)[nH]c2cc3c(cc2c1=O)OCO3)N1CCN(c2ccc(F)cc2)CC1 was read as PostGolgi ctrl 8.1, PostGolgi yeast -1.8, CYP2C9 inhib 72.5*, CYP2C19 inhib 0.9, CYP2C9 act 0.3 and CYP2C19 act 1.
O=C(O)c1ccc(-n2nnnc2SCc2ccccc2F)cc1 was read as PostGolgi ctrl -5.3, PostGolgi yeast -4.0, CYP2C9 inhib 19.3, CYP2C19 inhib 1.1, CYP2C9 act 0.8 and CYP2C19 act 1.
For CCOC(=O)COc1ccc(/C=C/[N+](=O)[O-])c(OCC(=O)OCC)c1 the results were PostGolgi ctrl 4.7, PostGolgi yeast -4.9, CYP2C9 inhib 23.2, CYP2C19 inhib 9.8, CYP2C9 act 0.8 and CYP2C19 act 0.9.
CC(=O)Nc1ccc(-c2nnc(SCC(=O)c3ccc4c(c3)Cc3ccccc3-4)n2C)cc1 was read as PostGolgi ctrl 13.2, PostGolgi yeast -1.3, CYP2C9 inhib 40.6, CYP2C19 inhib 36.8, CYP2C9 act 0.6 and CYP2C19 act 0.6.
COc1ccccc1C1C(C(=O)c2sc(C)nc2C)=C(O)C(=O)N1CCN1CCOCC1 (configuration not stated) was read as PostGolgi ctrl 13.3, PostGolgi yeast 4.9, CYP2C9 inhib -8.0, CYP2C19 inhib -4.0, CYP2C9 act 1.1 and CYP2C19 act 1.
For CC1(c2cnc(Nc3ccccc3)s2)CCC(=O)O1 (configuration not stated) the results were PostGolgi ctrl 38.6*, PostGolgi yeast -4.7, CYP2C9 inhib -105.1, CYP2C19 inhib 31.0, CYP2C9 act 2.1* and CYP2C19 act 0.7.
Screening COCCN(Cc1cc2ccccc2[nH]c1=O)C(=O)c1ccccc1OC returned PostGolgi ctrl -9.2, PostGolgi yeast -9.1, CYP2C9 inhib -17.9, CYP2C19 inhib 7.2, CYP2C9 act 1.2 and CYP2C19 act 0.9.
`COc1cc2c(cc1OC)C1(Nc3c-2c(-c2ccccc2)nn3-c2ccccc2)C(=O)Nc2ccccc21` (configuration not stated) gave PostGolgi ctrl 9.2, PostGolgi yeast 5.7, CYP2C9 inhib 59.5*, CYP2C19 inhib 3.0, CYP2C9 act 0.4 and CYP2C19 act 1.
